Inconclusive results are not listed. A call without a number means that no potency is given here. A number with no mark means an inactive call. Activity calls are given as the source filed them. Calls come from the whole dose curve; as a rule, active = well fitted curve in the direction sought with a large enough effect; inconclusive = small, poorly fitted or top-dose-only effect, or another doubt; inactive = no such curve, though single readings can be large; an effect the other way counts as inactive or inconclusive.
How the values were obtained:
[1] = tested on: CRL-7250; assay: Cytotoxic Profiling of Annotated Libraries Using Quantitative High-Throughput Screening (AID 1296008); details: Five cell lines viability, CellTiter-Glo ATP luminescence, 48-72 h; max response: hits give low values; note: nearly all actives have a fitted effect of over 60% in size; note: potency is the fitted concentration of half-maximal effect
Procedure, shortened: (§1)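 Cytotoxicity was measured as CellTiter-Glo ATP luminescence, read after 10 min at room temperature. Compound treatment of the cells lasted 48 or 72 hr at 37 degrees Celsius in a qHTS format.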

[2] = tested on: HEK293; assay: as above; details: Five cell lines viability, CellTiter-Glo ATP luminescence, 48-72 h; max response: hits give low values
Procedure, shortened: as §1

[3] = tested on: HaCat; assay: as above; details: Five cell lines viability, CellTiter-Glo ATP luminescence, 48-72 h; max response: hits give low values
Procedure, shortened: as §1

[4] = tested on: NIH3T3; assay: as above; details: Five cell lines viability, CellTiter-Glo ATP luminescence, 48-72 h; max response: hits give low values
Procedure, shortened: as §1

[5] = tested on: C33A; assay: Primary qHTS to identify gynecologic anti-cancer compounds using libraries of approved drugs and bioactive compounds (AID 1345084); details: Gynecologic cancer cell panel viability, ATPlite luminescence, 48 h; series mostly up to 57.5 µM; note: nearly all actives have a fitted effect of over 55% in size; note: potency is the fitted concentration of half-maximal effect
Procedure, shortened: (§2)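 Luminescence from the ATPlite ATP-monitoring reagent indicates viable cell number; lower signal means cytotoxicity. Cells received compound 16 h after seeding and were exposed for 48 h across five concentrations.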

[6] = tested on: CASKI; assay: as above; details: Gynecologic cancer cell panel viability, ATPlite luminescence, 48 h; series mostly up to 57.5 µM
Procedure, shortened: as §2

[7] = tested on: Es-2; assay: as above; details: Gynecologic cancer cell panel viability, ATPlite luminescence, 48 h; series mostly up to 57.5 µM
Procedure, shortened: as §2

[8] = tested on: Hek293T; assay: as above; details: Gynecologic cancer cell panel viability, ATPlite luminescence, 48 h, control line for the selectivity index; series mostly up to 57.5 µM
Procedure, shortened: as §2

[9] = tested on: PA-1; assay: as above; details: Gynecologic cancer cell panel viability, ATPlite luminescence, 48 h; series mostly up to 57.5 µM
Procedure, shortened: as §2

[10] = tested on: SKOV3; assay: as above; details: Gynecologic cancer cell panel viability, ATPlite luminescence, 48 h; series mostly up to 57.5 µM
Procedure, shortened: as §2

[11] = tested on: HeLa; assay: as above; details: Gynecologic cancer cell panel viability, ATPlite luminescence, 48 h; series mostly up to 57.5 µM
Procedure, shortened: as §2

[12] = tested on: JEG-3; assay: as above; details: Gynecologic cancer cell panel viability, ATPlite luminescence, 48 h; series mostly up to 57.5 µM
Procedure, shortened: as §2

[13] = tested on: OV90; assay: as above; details: Gynecologic cancer cell panel viability, ATPlite luminescence, 48 h; series mostly up to 57.5 µM
Procedure, shortened: as §2

[14] = tested on: NIH3T3; assay: qHTS assay to identify novel small-molecules to repurpose for Merkel cell carcinoma treatment (AID 1296009); details: MCC and control cell lines, CellTiter-Glo viability, 72 h; series mostly up to 44.8 µM; note: nearly all actives have a fitted effect of over 60% in size
Procedure, shortened: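 After compound transfer in DMSO, plates were kept 72 hr at 37 degree celsius. Luminescent ATP signal from CellTiter-Glo served as viability measure, normalized against DMSO and no-cell controls.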

[15] = tested on: CAOV3; assay: Primary qHTS to identify gynecologic anti-cancer compounds using libraries of approved drugs and bioactive compounds (AID 1345084); details: Gynecologic cancer cell panel viability, ATPlite luminescence, 48 h; series mostly up to 57.5 µM; note: nearly all actives have a fitted effect of over 55% in size; note: potency is the fitted concentration of half-maximal effect
Procedure, shortened: as §2

C/C1=C/CCC2=CC(OC2=O)C(C)(C)/C=C/C1=O (stereo not drawn)
Potency [1]: 2.31 µM (active) | Potency [2]: 1.3 µM (active) | Potency [3]: 2.59 µM (active) | Potency [4]: 4.11 µM (active) | Potency [5]: 10 µM (active) | Potency [6]: 6.31 µM (active) | Potency [7]: 8.91 µM (active) | Potency [8]: 12.6 µM (active) | Potency [9]: 8.91 µM (active) | Potency [10]: 12.6 µM (active)

CN[C@@H]1[C@H](O[C@H]2[C@H](O[C@@H]3[C@@H](O)[C@H](O)[C@@H](N=C(N)N)[C@H](O)[C@H]3N=C(N)N)O[C@@H](C)[C@]2(O)CO)O[C@@H](CO)[C@H](O)[C@H]1O
max response [1]: 1.43% | max response [2]: -16.2% | max response [3]: -0.834% | max response [4]: 3.49% | Potency [5]: inactive | Potency [6]: inactive | Potency [7]: inactive | Potency [11]: inactive | Potency [8]: inactive | Potency [12]: inactive | Potency [13]: inactive | Potency [9]: inactive | Potency [10]: inactive

COc1cc(N2CCC(O)CC2)ccc1Nc1nc(Nc2ccccc2S(=O)(=O)C(C)C)c2[nH]cnc2n1
max response [1]: -7.74% | Potency [2]: 5.8 µM (active) | Potency [3]: 18.4 µM (active) | Potency [4]: 7.31 µM (active) | Potency [5]: inactive | Potency [7]: inactive | Potency [8]: inactive | Potency [12]: inactive | Potency [13]: inactive | Potency [9]: inactive | Potency [10]: inactive

C=CC(=O)Nc1cccc(Nc2nc(Nc3ccc(NC4CN(CCF)C4)cc3OC)ncc2C(F)(F)F)c1
Potency [1]: 7.31 µM (active) | Potency [2]: 8.2 µM (active) | Potency [3]: 3.66 µM (active) | Potency [4]: 13 µM (active) | Potency [6]: 17.8 µM (active) | Potency [7]: inactive | Potency [12]: inactive | Potency [10]: 12.6 µM (active)

COc1c(C)cnc(Cn2cc(C#CCC(C)(C)O)c3c(Cl)nc(N)nc32)c1C
Potency [1]: 0.259 µM (active) | Potency [2]: 0.0517 µM (active) | Potency [3]: 0.0731 µM (active) | Potency [4]: 0.206 µM (active) | Potency [11]: inactive | Potency [8]: 0.282 µM (active) | Potency [9]: 0.282 µM (active) | Potency [10]: 0.251 µM (active)

COC(=O)C1=CO[C@@H](O[C@@H]2O[C@H](CO)[C@@H](O)[C@H](O)[C@H]2O)[C@H]2[C@@H]1C=C[C@]21C=C([C@H](C)OC(=O)/C=C/c2ccc(O)cc2)C(=O)O1
Potency [1]: 1.22 µM (active) | Potency [2]: 1.72 µM (active) | Potency [3]: 3.85 µM (active) | Potency [4]: 3.06 µM (active) | Potency [13]: inactive | Potency [9]: 12.6 µM (active) | Potency [10]: 8.91 µM (active)

COC1CC(O[C@H]2CC[C@]3(C)C4CC[C@@]5(C)C(=O)[C@]4(CC[C@@H]3C2)CC[C@@H]5C2=CC(=O)OC2)OC(C)C1OC1OC(COC2OC(CO)C(O)C(O)C2O)C(O)C(O)C1O (stereo partly drawn)
Potency [1]: 1.55 µM (active) | Potency [2]: 1.23 µM (active) | outcome [4]: inactive | outcome [14]: inactive [at 9.27 µM] | Potency [5]: 2.82 µM (active) | Potency [7]: 2.82 µM (active) | Potency [9]: 3.16 µM (active)

CCOc1cc(C(C)(C)C)ccc1C1=N[C@@](C)(c2ccc(Cl)cc2)[C@@](C)(c2ccc(Cl)cc2)N1C(=O)N1CCN(CC(=O)N2CCOCC2)CC1
Potency [1]: 14.8 µM (active) | Potency [2]: 4.17 µM (active) | Potency [4]: 10.1 µM (active) | Potency [5]: inactive | Potency [15]: inactive | Potency [6]: inactive | Potency [7]: inactive | Potency [8]: inactive | Potency [12]: inactive | Potency [13]: inactive | Potency [9]: 10 µM (active) | Potency [10]: inactive

CC(C)(O)/C=C/C(=O)[C@](C)(O)[C@H]1[C@H](O)C[C@@]2(C)[C@@H]3CC=C4[C@@H](C[C@H](O[C@@H]5O[C@H](CO)[C@@H](O)[C@H](O)[C@H]5O)C(=O)C4(C)C)[C@]3(C)C(=O)C[C@]12C
max response [1]: -1.87% | max response [2]: -10.4% | outcome [4]: inactive | Potency [14]: inactive | Potency [5]: inactive | Potency [6]: inactive | Potency [7]: inactive | Potency [11]: inactive | Potency [8]: inactive | Potency [12]: inactive | Potency [13]: inactive | Potency [9]: inactive

C=C1C(=O)O[C@@H]2C[C@H](C)[C@@H]3CC(=O)C(C)=C3C[C@H]12
Potency [1]: 10.3 µM (active) | Potency [2]: 8.2 µM (active) | Potency [3]: 14.6 µM (active) | Potency [5]: 28.2 µM (active) | Potency [11]: inactive

COc1cc2nc(C3CC3)nc(N3CCN(c4ccccc4OC)CC3)c2cc1OC
max response [1]: -2.72% | Potency [2]: 18.4 µM (active) | max response [3]: -4.62% | Potency [5]: inactive | Potency [15]: inactive | Potency [6]: inactive | Potency [7]: inactive | Potency [11]: inactive | Potency [8]: inactive | Potency [12]: inactive | Potency [13]: inactive | Potency [9]: inactive

COC(=O)C1=COC(O[C@@H]2O[C@H](CO[C@@H]3O[C@H](COC(=O)/C=C\c4ccc(O)cc4)[C@@H](O)[C@H](O)[C@H]3O)[C@@H](O)[C@H](O)[C@H]2O)C2C(CO)=CCC12 (stereo partly drawn)
max response [1]: -64.3% | max response [2]: -82.6% | max response [4]: -28.7% | Potency [5]: inactive | Potency [15]: inactive | Potency [13]: inactive

C=CC(=O)Nc1ccc2ncnc(Nc3cccc(Br)c3)c2c1
Potency [1]: 5.8 µM (active) | Potency [2]: 20.6 µM (active) | Potency [3]: 0.0461 µM (active) | Potency [11]: inactive | Potency [8]: inactive | Potency [13]: inactive

Cc1cc(C(=O)Nc2cc(Nc3ccc4c(/C=C/c5ccccn5)n[nH]c4c3)ccc2F)n(C)n1
Potency [1]: 18.4 µM (active) | Potency [2]: 11.6 µM (active) | Potency [4]: 0.731 µM (active) | Potency [5]: inactive | Potency [15]: inactive | Potency [6]: inactive | Potency [7]: inactive | Potency [11]: inactive | Potency [12]: inactive | Potency [13]: inactive

C[C@@H](N[C@H]1CCCC[C@@H]1NC(=O)c1ccc(Cl)cc1)c1cccc2ccccc12
max response [1]: 0.829% | Potency [2]: 20.6 µM (active) | max response [3]: -13% | Potency [5]: inactive | Potency [6]: inactive | Potency [7]: inactive | Potency [11]: inactive | Potency [8]: inactive | Potency [13]: inactive | Potency [9]: inactive | Potency [10]: 31.6 µM (active)

— PubChem BioAssay (NCATS)
